The structures appear in SMILES notation. Screen size: about 290,000 compounds; about 11,000 (3.8%) were called active. This excerpt belongs to a sample that is enriched for actives. Values without a mark were called inactive.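 The calls were made as follows: active = mean replicate inhibition above about 79%, with every replicate also reaching it (limit read from the data); inconclusive = only one of the two criteria met; inactive = mean below limit and not every replicate reaching it.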

Broadly, the inhibition is the relative decrease from the control value, in per cent.

Chain of FAD-linked sulfhydryl oxidase ALR (Homo sapiens) (P55789 whole entry, looked up): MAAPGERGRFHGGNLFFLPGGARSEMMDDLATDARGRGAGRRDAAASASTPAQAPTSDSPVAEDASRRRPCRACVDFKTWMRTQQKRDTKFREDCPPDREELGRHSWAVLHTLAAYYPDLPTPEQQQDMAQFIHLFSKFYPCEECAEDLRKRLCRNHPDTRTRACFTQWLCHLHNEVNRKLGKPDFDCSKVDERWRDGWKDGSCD

This assay addresses FAD-linked sulfhydryl oxidase ALR (Homo sapiens) (UniProt P55789). Kind of assay: inhibitors of human ALR sulfhydryl oxidase, primary screen, biochemical, H2O2 detection, HRP-luminol luminescence, single point (AID 485317). The following applies: purified ALR, DTT oxidation, hits give high values, concentration not given here.
Regarding `C[C@H](CO)N1C[C@H](C)[C@@H](CN(C)C(=O)NC2CCCCC2)Oc2ccc(NC(=O)c3ccncc3)cc2C1=O`, the inhibition is -4.41%. In the case of `CN1CCN(C2Cc3ccc(Cl)cc3Sc3ccc(F)cc32)CC1` (stereo unspecified) it was 4.93%; in that of `N=C(N)SCc1cccc2ccccc12`, 99.3% (active); in that of `O=C(c1cccs1)N1CCN(C(=O)N2CCOCC2)CC1`, 5.71%.

Regarding `CN(CC(=O)Nc1ccccc1Cl)C(=O)c1ccccc1SCC(=O)N1CCCC1`, the inhibition was -3.42%. In the case of `CC1(C)O[C@@H]2CC3C4C[C@H](F)C5=CC(=O)C=CC5(C)C4C(O)CC3(C)[C@]2(C(=O)CO)O1` (stereo partly specified) it was -6.73%; in that of `Cc1ccc(-c2csc(NC(=O)C3=COCCO3)n2)cc1C`, 83.7% (active).

As to `O=C(Cn1nnc(-c2ccccc2)n1)NC(=O)NC1CCCC1`, the inhibition is -9.99%. In the case of `CCN(CC)c1ccc(C2C3CCCCC3(O)CCN2CC(=O)Nc2ccccc2)cc1` (stereo unspecified) it was 97.5% (active); in that of `Cc1ccc(S(=O)(=O)N2CCN(C(=O)COC(=O)CNC(=O)c3ccc(C(C)(C)C)cc3)CC2)c(C)c1`, -8.74%; in that of `CCc1nnc(NC(=O)CSc2nc3c(c(=O)n2-c2ccccc2OC)SCC3)s1`, 1.36%. As for `CCCc1cc(=O)[nH]c(SCC(=O)Nc2ccc(C(=O)Nc3ccccc3OC)cc2)n1`, the figure is -0.142%; as for `Cn1c(Cn2nnc3ccccc32)nnc1SCC(=O)c1ccccc1F`, 25.7%.

`COc1cc(C(=O)NCc2nnc(SCC(=O)c3ccc(Cl)cc3)o2)cc(OC)c1OC`: the inhibition is -31.3%. With `O=C(COc1ccc(Cl)cc1)Nc1ccc2c(c1)OCO2`, the inhibition was -11.8%. For the molecule `COc1ccccc1N=Cc1c(O)c2ccccc2oc1=O`, the inhibition is 0.366%. In the case of `COc1ccc(NC(=O)CSc2nc(C)cs2)cc1` it was -14.7%; in that of `COc1ccc(Cn2c(=S)[nH]c3cc(C(=O)N4CCCCC4)ccc3c2=O)cc1`, 9.27%.

For the molecule `O=C(CNC(=O)c1n[nH]c2ccccc12)Nc1cc(Cl)ccc1Cl`, the inhibition is -1.04%. For `COc1ccc(CCNC(=O)COC(=O)c2cnc(Cl)c(Cl)c2)cc1`, the inhibition is -2.44%. As for `CCN(CC(=O)Nc1c(F)cccc1F)C(=O)c1ccc(Sc2nncn2C)c([N+](=O)[O-])c1`, the figure is -9.3%; as for `O=C(NCc1ccccc1CN1CCCC1)C1CCN(S(=O)(=O)c2ccc(Cl)cc2)CC1`, 2.81%.

With `CC1(C)CC(=O)C=C(Nc2ccccc2)C1`, the inhibition was 3.81%. Consider `COc1ccc2c(c1)CCNC2Cc1ccc(OC)c(O)c1` (stereo unspecified), for which the inhibition is 22%.

With `COc1cc(OC)cc(-c2c(-c3ccc(F)cc3)c3cc(-c4ccc5cc[nH]c5c4)ccc3n2C)c1`, the inhibition was 0.122%. In the case of `Cc1ccc(C2SCC(=O)N2c2ccccc2)cc1` (stereo unspecified) it was 98.3% (active). On to `Cc1nc2ccccc2c(=O)n1-c1ccc(F)c(NC(=O)c2cccs2)c1`, for which the inhibition is -7.89%. As for `CCNC(=O)c1cccc(NC(=O)C2CC(=O)N(CCc3ccccc3)C2)c1` (stereo unspecified), the figure is -0.0795%. As for `COc1cc(NC(=O)c2[nH]cnc2C(N)=O)cc(C(=O)Nc2cccc(C(F)(F)F)c2)c1`, the inhibition is -4.54%. As for `CCOC(=O)c1cc(-c2ccccc2C)n(Cc2cc(C)no2)n1`, the figure is 0.367%; as for `CCOC(=O)CCCCCC(=O)Nc1ccc2c(c1)CC(=O)N([C@@H](C)CO)C[C@H](C)[C@@H](CN(C)Cc1ccccc1)O2`, -2.17%; as for `CC1(C)O[C@@H]2[C@H](O1)[C@@H](COS(=O)(=O)O)O[C@H]2n1ccc(=O)[nH]c1=O`, -0.754%. For the molecule `CC(=O)c1ccc(NC(=O)c2sc3nc4n(c(=O)c3c2C)CCCCC4)cc1`, the inhibition was -6.68%.

`CCC(=O)N1c2ccc(S(=O)(=O)CCC(=O)N3CCN(c4ccccc4)CC3)cc2CC1C` (stereo unspecified): the inhibition is 98.5% (active). As to `Cc1ccc(S(=O)(=O)N2C3C=CC(C3)C2C(=O)O)cc1` (stereo unspecified), the inhibition is 89.7% (active). As for `O=C1CCC/C=C\C[C@@H](CC(=O)N(CCO)Cc2ccccc2)C(=O)NCCO1`, the figure is 0.845%; as for `CC(C)(C)OC(=O)CNC(=O)c1[nH]cnc1C(=O)N[C@@H](CCCCN)C(=O)OC(C)(C)C`, 2.52%.

`COc1ccccc1N(CC(=O)Nc1ccc(C)cc1Cl)S(=O)(=O)c1cccs1`: the inhibition is -3.47%.

Consider `O=C(CSc1nc(C2CC2)nc2ccccc12)Nc1ccc2c(c1)OCCO2`, for which the inhibition is 40.9%. In the case of `CCOC(=O)c1c(-c2cccc(N)c2)cn2ccccc12`, the inhibition was 99% (active). Turning to `O=C(Nc1sc2c(c1C(=O)O)CCC2)c1ccccc1F`, the inhibition was 98.3% (active).

Take `O=C(NCC(c1ccco1)N1CCc2ccccc21)c1cccc(F)c1` (stereo unspecified): the inhibition was 95.5% (active). `O=C(NCCCN1CCOCC1)c1ccccc1NS(=O)(=O)c1ccc(Br)cc1`: the inhibition was -9.12%. In the case of `CC(=O)Nn1cc2c(=O)n(C)c(=O)n(C)c2c1` it was -9.4%; in that of `O=C(CSC1=Nc2ccccc2C2=NC(CC(=O)NCc3ccco3)C(=O)N12)NCc1ccco1` (stereo unspecified), 6.97%; in that of `CC(OC(=O)c1ccc(Cl)cc1O)C(=O)NCCC1=CCCCC1` (stereo unspecified), -2.95%. As for `CC1CCCCC12NC(=O)N(CC(=O)Nc1ccc(S(=O)(=O)Nc3ncccn3)cc1)C2=O` (stereo unspecified), the figure is 91.2% (active); as for `Cc1ccnc(SCC(=O)Nc2cccc(S(=O)(=O)N3CCOCC3)c2)n1`, -3.28%. In the case of `O=C1N[C@H](Cc2c[nH]c3ccccc23)COC(=O)[C@H](Cc2ccc(F)cc2)C/C=C\C[C@H]1CC(=O)N(CCO)Cc1ccccc1` it was -0.125%.

Regarding `CC(C)(C)Cc1nnc(NC(=O)c2cc(-c3ccccc3)nc3ccccc23)s1`, the inhibition is 3.63%. As for `Cc1cccc(NC(=O)c2sc(-c3ccccc3)nc2-c2ccc([N+](=O)[O-])cc2)c1`, the inhibition was -3.26%. Regarding `COc1ccc(CC(=O)NC(C)CCc2ccccc2)cc1` (stereo unspecified), the inhibition was -14.5%. In the case of `COCCCNC(=O)CC1C[C@H](C(=O)N2CCCCC2)[C@@]2(CCc3ccccc3)c3[nH]c4ccccc4c3CCN2C1=O` (stereo partly specified) it was -3.65%; in that of `CC(C(=O)Nc1ccc(S(=O)(=O)N2CCCC2)cc1)N(C)Cc1ccc(F)cc1` (stereo unspecified), -1.06%; in that of `CCCCNC(=O)CSc1nccn1Cc1ccccc1`, 11.9%. As for `COc1ccc(OCC(=O)Nc2ccc(N3CCC(C)CC3)cc2)cc1`, the figure is 1.79%. In the case of `Cc1cc(C(C)(C)C)cc(C)c1N` it was -3.27%; in that of `CC(OC(=O)CCCc1c[nH]c2ccccc12)C(=O)Nc1ccc(S(N)(=O)=O)cc1` (stereo unspecified), 81.6% (active). For `COc1ccc(N2CCN(C(=O)CN3C(=O)COc4ccccc43)CC2)cc1`, the inhibition is 38%. Consider `COC(=O)c1nc(NC(=O)c2ccccc2)n[nH]1`, for which the inhibition is 97.4% (active).

As for `Cc1ccc(NC(=O)CSc2nc(=O)n(CCN(C)C)c3c2CCCC3)c(C)c1`, the inhibition is 5.62%. On to `CC1Sc2ccc(C(=O)NCc3ccccc3Cl)cc2NC1=O` (stereo unspecified), for which the inhibition was -5.05%.

With `COc1ccccc1C(=O)NC(=O)COC(=O)c1ccco1`, the inhibition was -0.0405%.

Consider `CCCc1nc2c(c(=O)c3ccccc3n2C)c(=O)n1-c1cc(C)cc(C)c1`, for which the inhibition is 9.11%. As for `CCOC(=O)Cc1ncccc1C(=O)Nc1ccc(OC)cc1`, the figure is 10.7%. As for `CSc1ncc(Cl)c(C(=O)Nc2cc(C)ccc2C)n1`, the figure is -2.22%; as for `Cc1cccc(N2CC(C(=O)Nc3ccccc3N3CCCC3)CC2=O)c1C` (stereo unspecified), 98.4% (active).

Turning to `Cc1ccc(-n2[nH]c(C)c(/C=N/N3C(=O)c4cccc5cccc(c45)C3=O)c2=O)cc1`, the inhibition was -15.1%. In the case of `CCCCCCSc1ccc([C@@H]2[C@H]3C(=O)N(CC)C(=O)[C@H]3[C@]3(C(=O)OC)CCCCN23)cc1` it was 3.32%; in that of `Cn1c(=O)[nH]c(=O)c2c1[nH]c(=S)n2Cc1ccccc1`, 86.9% (active). As for `COc1cccc(-c2ccc3c(c2)S(=O)(=O)c2cccc(C(=O)O)c2C3=O)c1OC`, the figure is -0.409%. Turning to `COc1ccc(-c2nn(-c3ccccc3)cc2/C=C\C(=O)Nc2ccc(C(=O)O)cc2)cc1`, the inhibition is -2.34%. In the case of `COc1ccc(NC(=O)Nc2ccc3c(c2)C(=O)N([C@H](C)CO)C[C@H](C)[C@@H](CN(C)C(=O)Nc2ccc4c(c2)OCO4)O3)cc1` it was -7.46%; in that of `C=CCNC(=S)N1CCc2[nH]c3ccccc3c2C1`, 98.3% (active).

As for `CCc1sc(C(=O)N2CCN(CC(=O)Nc3cccc(F)c3)CC2)cc1C`, the inhibition is -6.06%. In the case of `CSc1nsc(SCC(=O)Nc2cc(C(=O)O)ccc2C)n1`, the inhibition was 8.91%.

Consider `O=C1COc2ccc(C(=O)COC(=O)c3ccccc3Cl)cc2N1`, for which the inhibition is -5.15%.

`NS(=O)(=O)c1ccc(NC(=S)NNC(=O)c2cccs2)cc1`: the inhibition is 96.9% (active).

For `COc1cc(N/C=C2\CC(=O)NC(C)=C2C#N)cc(OC)c1OC`, the inhibition was 97.1% (active). As for `O=C(O)c1ccc(/C=N/Nc2nc(N3CCCCC3)nc(N3CCCCC3)n2)cc1`, the figure is 3.03%. In the case of `CCCc1ccc(OCC(O)CN2CCN(CCO)CC2)cc1` (stereo unspecified) it was -1.03%. In the case of `Cc1ccc(C(=O)OCC(=O)N2CC(C)CC(C)C2)cc1S(=O)(=O)N1CCCCC1` (stereo unspecified) it was -62.3%; in that of `O=C(C[C@H]1C/C=C\C[C@@H](NC(=O)OCC2c3ccccc3-c3ccccc32)C(=O)O[C@@H](c2ccccc2)CNC1=O)N[C@H](CO)Cc1ccccc1`, 0.728%.

As for `CC(=O)NC(CC(=O)Nc1ccc(S(=O)(=O)N2CCOCC2)cc1)c1ccccc1` (stereo unspecified), the inhibition is -5.33%. As for `Cc1onc(-c2ccccc2)c1C(=O)NNC(=S)NC(=O)c1ccc(F)cc1`, the figure is 93.4% (active). As for `Cc1ccc(C)c(NC(=O)CN(C)C(=O)COc2ccc3ccccc3c2)c1`, the figure is -13.6%.

(Values after PubChem BioAssay AID485317 (Broad Institute, 2010).)
